Reference: PubChem BioAssay (NCATS)
A number with no mark means an inactive call. Results filed as inconclusive are left out. Entries that show only a call come without a potency. Calls of active or inactive are those of the source. Unless noted, the call rests on the fitted dose curve; in most records, active means well fitted curve in the direction sought with a large enough effect; inconclusive means small, poorly fitted or top-dose-only effect, or another doubt; inactive means no such curve, though single readings can be large; an effect the other way counts as inactive or inconclusive.

Assays:
[1] = molecular target: Cytochrome P450 2D6 (Homo sapiens) (UniProt P10635); assay: qHTS Assay for Inhibitors and Substrates of Cytochrome P450 2D6 (AID 891); further: potency means the concentration at half of the fitted maximal effect; nearly all actives have a fitted effect of over 60% in size
Outline: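 Human CYP2D6 (5 nM) with 30 uM Luciferin-ME EGE (at Km) in 100 mM KPO4, compound preincubated 10 min, then NADPH regeneration system for 60 min at room temperature. Luciferin read by luminescence; normalized to 1.43 uM quinidine.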

[2] = molecular target: Cytochrome P450 2C19 (Homo sapiens) (UniProt P33261); assay: qHTS Assay for Inhibitors and Substrates of Cytochrome P450 2C19 (AID 899); further: nearly all actives have a fitted effect of over 60% in size; further: potency means the concentration at half of the fitted maximal effect
Outline: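 Reactions contain 5nM enzyme, 10uM Luciferin-H EGE (KM) and 50mM KPO4; compound preincubates 10 min at 37C, NADPH regeneration starts turnover for 60 min. Luminescence after detection reagent gives activity.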

[3] = S16 Schwann cell PMP22 intronic element beta-lactamase assay (AID 624044; calls by dose curve; further: nearly all actives have a fitted effect of over 15% in size)
Outline: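 Rat S16 Schwann cells with beta-Lac driven by a PMP22 intronic element, compound-treated 24 h at 37 °C. LiveBLAzer FRET B/G read: 460 nm normalized to potassium clavulanate vs DMSO; 535 nm FRET as viability; concentration-effect curves classified.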

[4] = tested on: CP201; assay: qHTS profiling for inhibitors of Plasmodium falciparum proliferation (AID 504749); further: nearly all actives have a fitted effect of over 60% in size; further: potency means the concentration at half of the fitted maximal effect; conditions: P. falciparum in erythrocytes, SYBR Green DNA, 72 h; series mostly up to 12.8 µM
Outline: (§1)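 Infected RBCs, 0.3% parasitemia/2.5% Hct final; cpd 72 h, 37 C, 5% CO2; lysis buffer with saponin/triton/SYBR Green I, o/n RT dark; FI 485/535; norm. to artemisinin (0.29 uM) and DMSO.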

[5] = tested on: CP215; assay: as above; conditions: P. falciparum in erythrocytes, SYBR Green DNA, 72 h; series mostly up to 12.8 µM
Outline: as §1

[6] = tested on: CP237; assay: as above; conditions: P. falciparum in erythrocytes, SYBR Green DNA, 72 h; series mostly up to 12.8 µM
Outline: as §1

[7] = tested on: CP315; assay: as above; conditions: P. falciparum in erythrocytes, SYBR Green DNA, 72 h; series mostly up to 12.8 µM
Outline: as §1

[8] = tested on: DFO2036; assay: as above; conditions: P. falciparum in erythrocytes, SYBR Green DNA, 72 h; series mostly up to 12.8 µM
Outline: as §1

[9] = tested on: DIV17; assay: as above; conditions: P. falciparum in erythrocytes, SYBR Green DNA, 72 h; series mostly up to 12.8 µM
Outline: as §1

[10] = tested on: P94_40; assay: as above; conditions: P. falciparum in erythrocytes, SYBR Green DNA, 72 h; series mostly up to 12.8 µM
Outline: as §1

[11] = tested on: PC26; assay: as above; conditions: P. falciparum in erythrocytes, SYBR Green DNA, 72 h; series mostly up to 12.8 µM
Outline: as §1

[12] = tested on: CP194; assay: as above; conditions: P. falciparum in erythrocytes, SYBR Green DNA, 72 h; series mostly up to 12.8 µM
Outline: as §1

[13] = tested on: CP211; assay: as above; conditions: P. falciparum in erythrocytes, SYBR Green DNA, 72 h; series mostly up to 12.8 µM
Outline: as §1

[14] = tested on: CP291; assay: as above; conditions: P. falciparum in erythrocytes, SYBR Green DNA, 72 h; series mostly up to 12.8 µM
Outline: as §1

[15] = tested on: GB4; assay: as above; conditions: P. falciparum in erythrocytes, SYBR Green DNA, 72 h; series mostly up to 12.8 µM
Outline: as §1

[16] = tested on: W2; assay: as above; conditions: P. falciparum in erythrocytes, SYBR Green DNA, 72 h; series mostly up to 12.8 µM
Outline: as §1

[17] = S16 Schwann cell viability assay (CellTiter-Glo assay) (AID 624031);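 further: cellular ATP luminescence as a viability measure; nearly all actives have a fitted effect of over 70% in size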
Outline: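 Untransfected S16 rat Schwann cells; compound 24 h, 37 °C/5% CO2; CellTiter-Glo ATP luminescence. % activity vs no-cell wells and DMSO controls (0%); concentration-effect curves classed by r2, response magnitude, activity.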

[18] = molecular target: Cytochrome P450 2C9 (Homo sapiens) (UniProt P11712); assay: qHTS Assay for Inhibitors and Substrates of Cytochrome P450 2C9 (AID 883); further: nearly all actives have a fitted effect of over 60% in size; further: potency means the concentration at half of the fitted maximal effect
Outline: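 Turnover of Luciferin-H (100uM, KM) by 10nM human CYP2C9 was measured over 60 min at 37C with NADPH regeneration; inhibitors and some substrates reduce luminescence. Data normalized to sulphaphenazole 57uM.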

[19] = molecular target: Cytochrome P450 3A4 (Homo sapiens) (UniProt P08684); assay: qHTS Assay for Activators of Cytochrome P450 3A4 (AID 885); further: nearly all actives have a fitted effect of over 65% in size; further: potency means the concentration at half of the fitted maximal effect
Outline: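 Quantitative HTS format: compounds preincubated with 20nM human CYP3A4 and Luciferin-PPXE substrate at KM, reaction started by NADPH regeneration, stopped after 60 min, luciferase luminescence read 20 min later.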

[20] = molecular target: Cytochrome P450 3A4 (Homo sapiens) (UniProt P08684); assay: qHTS Assay for Inhibitors and Substrates of Cytochrome P450 3A4 (AID 884); further: nearly all actives have a fitted effect of over 50% in size
Outline: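 20 nM human CYP3A4 with 25 uM Luciferin-PPXE (at KM) in 200 mM KPO4, preincubated 10 min with compound; NADPH regeneration started a 60 min RT reaction. Luciferin detected by luminescence, normalized to 57 uM ketoconazole as full inhibition.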

Cytochrome P450 2C9 (Homo sapiens), sequence (P11712 whole entry, looked up): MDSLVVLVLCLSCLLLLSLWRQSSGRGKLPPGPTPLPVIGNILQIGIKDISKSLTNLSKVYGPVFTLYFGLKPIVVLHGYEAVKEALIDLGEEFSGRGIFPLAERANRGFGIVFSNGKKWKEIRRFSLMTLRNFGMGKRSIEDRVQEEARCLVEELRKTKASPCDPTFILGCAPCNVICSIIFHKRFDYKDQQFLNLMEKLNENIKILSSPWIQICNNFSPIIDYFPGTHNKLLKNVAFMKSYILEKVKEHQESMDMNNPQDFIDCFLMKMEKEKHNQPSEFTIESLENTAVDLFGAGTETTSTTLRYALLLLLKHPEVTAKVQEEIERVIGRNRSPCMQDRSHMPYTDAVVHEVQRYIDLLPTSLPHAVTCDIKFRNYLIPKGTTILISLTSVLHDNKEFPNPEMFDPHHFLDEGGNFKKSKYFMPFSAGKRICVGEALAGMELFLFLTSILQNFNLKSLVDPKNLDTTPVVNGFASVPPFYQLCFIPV
Cytochrome P450 2C19 (Homo sapiens), sequence (P33261 whole entry, looked up): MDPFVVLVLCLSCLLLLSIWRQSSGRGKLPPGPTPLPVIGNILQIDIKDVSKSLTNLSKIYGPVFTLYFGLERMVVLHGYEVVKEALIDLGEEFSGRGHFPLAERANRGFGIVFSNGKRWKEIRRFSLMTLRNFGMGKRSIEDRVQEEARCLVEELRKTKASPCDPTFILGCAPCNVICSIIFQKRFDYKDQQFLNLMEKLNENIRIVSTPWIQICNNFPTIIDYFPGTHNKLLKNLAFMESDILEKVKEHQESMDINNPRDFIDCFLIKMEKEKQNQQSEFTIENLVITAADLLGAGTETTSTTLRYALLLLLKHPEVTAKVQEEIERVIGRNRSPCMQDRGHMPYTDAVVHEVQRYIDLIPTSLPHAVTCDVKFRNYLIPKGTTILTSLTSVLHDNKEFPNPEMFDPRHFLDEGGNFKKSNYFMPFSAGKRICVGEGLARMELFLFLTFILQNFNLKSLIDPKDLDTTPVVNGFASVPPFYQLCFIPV
Cytochrome P450 3A4 (Homo sapiens), sequence (P08684 whole entry, looked up): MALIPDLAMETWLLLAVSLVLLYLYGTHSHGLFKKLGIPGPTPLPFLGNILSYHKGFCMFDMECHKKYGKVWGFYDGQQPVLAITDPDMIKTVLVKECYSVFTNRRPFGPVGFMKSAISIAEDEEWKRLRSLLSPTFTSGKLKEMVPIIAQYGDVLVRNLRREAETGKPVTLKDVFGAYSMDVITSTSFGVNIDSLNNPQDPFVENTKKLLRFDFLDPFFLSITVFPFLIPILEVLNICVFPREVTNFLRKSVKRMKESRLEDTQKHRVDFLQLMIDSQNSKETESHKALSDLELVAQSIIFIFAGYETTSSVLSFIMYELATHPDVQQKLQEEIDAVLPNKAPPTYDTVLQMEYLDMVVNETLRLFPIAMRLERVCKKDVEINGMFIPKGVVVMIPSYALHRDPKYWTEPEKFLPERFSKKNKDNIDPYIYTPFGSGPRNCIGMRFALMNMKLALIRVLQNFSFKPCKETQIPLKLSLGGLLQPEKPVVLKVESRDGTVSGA
Cytochrome P450 2D6 (Homo sapiens), sequence (P10635 whole entry, looked up): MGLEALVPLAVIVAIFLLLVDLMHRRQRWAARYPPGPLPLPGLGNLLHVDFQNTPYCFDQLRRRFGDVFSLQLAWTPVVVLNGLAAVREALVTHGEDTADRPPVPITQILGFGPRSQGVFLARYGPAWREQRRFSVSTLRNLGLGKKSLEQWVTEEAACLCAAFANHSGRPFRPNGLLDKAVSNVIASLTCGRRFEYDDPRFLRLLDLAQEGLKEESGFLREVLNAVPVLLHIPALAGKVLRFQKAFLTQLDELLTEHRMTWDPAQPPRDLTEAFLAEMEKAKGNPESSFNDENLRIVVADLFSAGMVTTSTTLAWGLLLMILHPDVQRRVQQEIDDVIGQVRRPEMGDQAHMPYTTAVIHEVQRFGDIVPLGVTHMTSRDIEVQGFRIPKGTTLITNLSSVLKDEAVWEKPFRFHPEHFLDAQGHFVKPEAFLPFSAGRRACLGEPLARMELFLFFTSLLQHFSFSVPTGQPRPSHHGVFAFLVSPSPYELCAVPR

## CN(C/C=C\c1ccccc1)Cc1cccc2ccccc12
[1]
  Potency: 0.251 µM (active)
[2]
  Potency: 0.501 µM (active)
[3]
  Potency: inactive
[4]
  Potency: inactive
[5]
  Potency: inactive
[6]
  Potency: inactive
[7]
  Potency: inactive
[8]
  Potency: inactive
[9]
  Potency: inactive
[10]
  Potency: inactive
[11]
  Potency: inactive

## CO[C@]1(NC(=O)C2SC(=C(C(N)=O)C(=O)O)S2)C(=O)N2C(C(=O)O)=C(CSc3nnnn3C)CS[C@H]21 (some centres not stated)
[12]
  Potency: inactive
[4]
  Potency: inactive
[13]
  Potency: inactive
[5]
  Potency: inactive
[6]
  Potency: inactive
[14]
  Potency: inactive
[7]
  Potency: inactive
[8]
  Potency: inactive
[9]
  Potency: inactive
[15]
  Potency: inactive
[10]
  Potency: inactive
[11]
  Potency: inactive
[16]
  Potency: inactive

## CC[C@H](Cc1c(I)cc(I)c(N)c1I)C(=O)O
[17]
  outcome: inactive
[12]
  Potency: inactive
[4]
  Potency: inactive
[13]
  Potency: inactive
[5]
  Potency: inactive
[6]
  Potency: inactive
[14]
  Potency: inactive
[7]
  Potency: inactive
[8]
  Potency: inactive
[9]
  Potency: inactive
[15]
  Potency: inactive
[10]
  Potency: inactive
[11]
  Potency: inactive

## C=CCOc1ccccc1OC[C@H](O)CNC(C)C
[18]
  Potency: inactive
[3]
  Potency: inactive
[12]
  Potency: inactive
[4]
  Potency: inactive
[13]
  Potency: inactive
[6]
  Potency: 3.16 µM (active)
[14]
  Potency: inactive
[8]
  Potency: inactive
[9]
  Potency: inactive
[11]
  Potency: inactive
[16]
  Potency: 1.14 µM (active)

## CC(=O)OCC(=O)[C@@]1(O)[C@H](C)C[C@@H]2[C@H]3CCC4=CC(=O)C=C[C@]4(C)[C@]3(F)[C@@H](O)C[C@@]21C
[17]
  outcome: inactive
[12]
  Potency: inactive
[4]
  Potency: inactive
[13]
  Potency: inactive
[5]
  Potency: inactive
[6]
  Potency: inactive
[14]
  Potency: inactive
[7]
  Potency: inactive
[8]
  Potency: inactive
[9]
  Potency: inactive
[15]
  Potency: inactive
[10]
  Potency: inactive
[11]
  Potency: inactive
[16]
  Potency: inactive

## Nc1ccccc1S(N)(=O)=O
[18]
  Potency: inactive

## CC(C)NC[C@H]1CCc2cc(CO)c([N+](=O)[O-])cc2N1
[17]
  outcome: inactive
[12]
  Potency: inactive
[4]
  Potency: inactive
[5]
  Potency: inactive
[6]
  Potency: inactive
[14]
  Potency: inactive
[7]
  Potency: inactive
[8]
  Potency: inactive
[9]
  Potency: inactive
[15]
  Potency: inactive
[10]
  Potency: inactive
[11]
  Potency: inactive
[16]
  Potency: inactive

## NC(=O)N/N=C\c1ccc([N+](=O)[O-])o1
[19]
  Potency: inactive

## OCCN1CCN(CCC=C2c3ccccc3Sc3ccc(Cl)cc32)CC1
[19]
  Potency: inactive
[3]
  Potency: inactive
[15]
  Potency: 4.05 µM (active)
[16]
  Potency: 0.721 µM (active)

## CNC[C@H](O)c1ccc(OC(=O)C(C)(C)C)c(OC(=O)C(C)(C)C)c1
[17]
  outcome: inactive
[3]
  Potency: inactive
[12]
  Potency: inactive
[4]
  Potency: inactive
[13]
  Potency: inactive
[6]
  Potency: inactive
[14]
  Potency: inactive
[8]
  Potency: inactive
[10]
  Potency: inactive

## COc1cc2c(cc1OC)-c1cc3ccc(OC)c(OC)c3c[n+]1CC2
[19]
  Potency: inactive

## C[C@@]12C=CC(=O)C=C1CC[C@@H]1[C@@H]2[C@H](O)C[C@]2(C)[C@@H]1CC[C@]2(O)C(=O)CO
[2]
  Potency: inactive

## Clc1ccc(CC[C@H](Cn2ccnc2)Sc2c(Cl)cccc2Cl)cc1
[18]
  Potency: 0.0126 µM (active)
[19]
  Potency: inactive
[1]
  Potency: 1.26 µM (active)
[2]
  Potency: 0.0025 µM (active)
[17]
  outcome: inactive
[3]
  Potency: inactive
[12]
  Potency: 6.42 µM (active)
[14]
  Potency: 5.73 µM (active)
[9]
  Potency: 4.05 µM (active)
[15]
  Potency: 3.22 µM (active)
[11]
  Potency: 4.55 µM (active)
[16]
  Potency: 2.03 µM (active)

## COC(=O)C1=C(C)NC(C)=C(C(=O)OC(C)C)[C@H]1c1cccc2nonc12
[8]
  Potency: inactive

## CC1(C)O[C@H]2C[C@@H]3[C@H]4CCC5=CC(=O)CC[C@@]5(C)[C@]4(F)[C@@H](O)C[C@@]3(C)[C@@]2(C(=O)CCl)O1
[17]
  outcome: inactive
[3]
  Potency: inactive
[9]
  Potency: 6.42 µM (active)
[15]
  Potency: 5.73 µM (active)
[10]
  Potency: 3.16 µM (active)
[11]
  Potency: 6.42 µM (active)
[16]
  Potency: 4.55 µM (active)

## CC(=O)CC(=O)[C@@]1(O)CC[C@@H]2[C@@H]3C=C(C)C4=CC(=O)CC[C@@H]4[C@H]3CC[C@]21C
[20]
  Potency: inactive
[19]
  Potency: 2.51 µM (active)
[2]
  Potency: 5.01 µM (active)

## NC[C@@H]1O[C@H](O[C@H]2[C@H](O)[C@H](O[C@@H]3O[C@H](CO)[C@@H](O)[C@H](N)[C@@H]3O)[C@@H](N)C[C@H]2N)[C@@H](O)[C@H](O)[C@@H]1O
[12]
  Potency: inactive
[4]
  Potency: inactive
[13]
  Potency: inactive
[5]
  Potency: inactive
[6]
  Potency: inactive
[14]
  Potency: inactive
[7]
  Potency: inactive
[9]
  Potency: inactive
[15]
  Potency: inactive
[10]
  Potency: inactive
[11]
  Potency: inactive
[16]
  Potency: inactive
